Values without a mark were called inactive. Results filed as inconclusive are left out. Active and inactive are the calls of the source. Unless noted, calls come from the whole dose curve; as a rule, active = well fitted curve in the direction sought with a large enough effect; inconclusive = small, poorly fitted or top-dose-only effect, or another doubt; inactive = no such curve, though single readings can be large; an effect the other way counts as inactive or inconclusive.
Experiments:
[1] = biological target: Lysosomal acid glucosylceramidase (Homo sapiens) (UniProt P04062); assay: Glucocerebrosidase-p2 (AID 348; in the data active = potency below about 10 µM; note: potency is the fitted concentration of half-maximal effect); details: purified GBA, blue fluorogenic substrate, 40 min
How it was run: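 Normal human glucocerebrosidase (0.2 nM) with blue fluorogenic substrate (80 uM final) in citrate/phosphate pH 5.9 with 10mM sodium taurocholate, 0.01% tween-20; 40 min RT, NaOH/glycine stop; fluorescence Ex 365/Em 440; AC50 from a titration from 0.6 nM upwards.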

[2] = AP1 Signaling Pathway (AID 357; active = well fitted curve in either direction with a large enough effect, not every such curve was filed as active;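 note: ME-180 reporter cells stimulated with EGF at its EC50 level; % is set by controls: 0 for no effect and ±100 for the full control effect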); details: ME-180 AP-1-bla reporter, EGF-induced, beta-lactamase ratio, 5 h; at 7.69 µM (top of the series) unless noted
How it was run: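 A ratiometric CCF4 readout (405 nm excitation; 460 and 530 nm emission) quantified AP-1-driven beta-lactamase in ME-180 cells after 5 h with compound and EC50 EGF; AC50 values were derived for activators and inhibitors.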

[3] = NFAT Signaling Pathway (AID 444; active = well fitted curve in either direction with a large enough effect, not every such curve was filed as active;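 note: carbachol stimulus at about its EC50 of 1 µM final; % is set by controls: 0 for no effect and ±100 for the full control effect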); details: Jurkat NFAT-bla M1, carbachol, beta-lactamase ratio, 5 h; at 7.69 µM (top of the series) unless noted
How it was run: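 Read-out: CCF4 FRET ratio (460 nm/530 nm) after 1 h RT dye loading, used for %activity and AC50 from titration series. Cells: Jurkat NFAT-β-lactamase/M1 line, treated with compound plus 1 uM carbachol for 5 h, 37 °C.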

[4] = Stat Signaling Pathway (AID 446; active = well fitted curve in either direction with a large enough effect, not every such curve was filed as active;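 note: ME-180 cervical cancer cells given 40 pM IL-6 alongside compound; SIE-controlled beta-lactamase reporter measured as 460/530 nm FRET emission ratio; % is set by controls: 0 for no effect and ±100 for the full control effect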); details: ME-180 SIE beta-lactamase reporter, IL-6 stimulated, 5 h; at 7.69 µM (top of the series) unless noted
How it was run: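 Compound effects on IL-6-induced STAT reporter activity were measured in ME-180 cells. After overnight culture, cells were co-treated with 40 pM IL-6 for 5 hrs before beta-lactamase substrate loading at room temperature.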

[5] = biological target: Glucocorticoid receptor (Homo sapiens) (UniProt P04150); assay: GR-GFP Redistribution (AID 450;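 active = compounds whose dose series gives a full or clear partial fitted curve of increased nuclear translocation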; note: potency is the fitted concentration of half-maximal effect); details: U2OS GR-GFP nuclear translocation, laser cytometry, 2 h
[6] = biological target: Glucocorticoid receptor (Homo sapiens) (UniProt P04150); assay: GR-EFC Redistribution (AID 451; calls by dose curve; note: potency is the fitted concentration of half-maximal effect); details: CHO-K1 GR-EFC translocation, beta-gal luminescence, 2 h
How it was run: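 Translocation of GR-ED fusion to nuclear EA restores b-gal, read by luminescence after 1 h room-temperature detection. Engineered CHO-K1 biosensor cells, 1,000/well, exposed 2 h at 37 C to titrations up to 46 uM final.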

[7] = biological target: Mitogen-activated protein kinase 10 (Mus musculus) (UniProt Q61831); assay: JNK3 AlphaScreen Assay (AID 530; active = well fitted curve in either direction with a large enough effect, not every such curve was filed as active;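 note: kinase came from lysate of stimulated human HepG2 cells; signal reports phosphorylation of biotinylated GST-cJun 1-79 at Ser73 with 10 µM ATP; % is set by controls: 0 for no effect and ±100 for the full control effect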); details: JNK3 lysate, c-Jun phosphorylation; series mostly up to 57.1 µM
How it was run: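 Kinase buffer: 20 mM Tris-HCl pH 7.6, 10 mM MgCl2, 1 mM DTT, 0.1 mM Na3VO4, 0.01% Tween-20; ATP 10 uM. Substrate biotin-GST-cJun(1-79), enzyme from activated HepG2 lysates. Detection by Ser73 phospho-antibody AlphaScreen.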

[8] = biological target: Dual specificity protein kinase CLK4 (Homo sapiens) (UniProt Q9HAZ1); assay: qHTS Assay for Inhibitors of CDC-like Kinase 4 (Kinase-Glo Assay) (AID 1770); details: recombinant Clk4, Kinase-Glo ATP depletion luminescence; series mostly up to 66.7 µM; note: nearly all actives have a fitted effect of over 65% in size; note: potency is the fitted concentration of half-maximal effect
How it was run: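 Clk4 25 nM, RS peptide 100 uM, ATP 1 uM, pH 7.5 Tris, 10 mM MgCl2, 2.5 mM DTT; 4.5 h RT; ATP depletion read by Kinase-Glo luminescence.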

[9] = biological target: Dual specificity protein kinase CLK4 (Homo sapiens) (UniProt Q9HAZ1); assay: qHTS Assay for Inhibitors of CDC-like Kinase 4 (ADP-Glo Assay) (AID 1771); details: recombinant CLK4, ADP-Glo luminescence; series mostly up to 80 µM; note: nearly all actives have a fitted effect of over 70% in size; note: potency is the fitted concentration of half-maximal effect
How it was run: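 25 nM Clk4, 100 uM RS peptide, 1 uM ATP (final); 2 mM MgCl2, 0.5 mM EGTA, 2.5 mM DTT, 0.01% Triton X-100; 1 hr RT. ADP-Glo readout: ATP depletion 45 min, conversion/luciferase 30 min, luminescence.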

[10] = biological target: Ubiquitin carboxyl-terminal hydrolase 1 (Homo sapiens) (UniProt O94782); assay: Inhibitors of USP1/UAF1: Pilot qHTS (AID 504865); details: purified USP1/UAF1, Ub-rhodamine cleavage fluorescence; series mostly up to 54.9 µM;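 note: rhodamine fluorescence freed from ubiquitin-rhodamine substrate followed over time; top concentration of the series differs between compounds; % is set by controls: 0 for no effect and ±100 for the full control effect; nearly all actives have a fitted effect of over 35% in size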
How it was run: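 Enzyme-free wells gave the negative control, while test wells held 1nM USP1/UAF1 preincubated with compound for 15 min at room temperature. Ub-Rho at 150nM final started the reaction, and fluorescence at 480/540 nm was recorded kinetically.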

[11] = Primary qHTS for small molecule stabilizers of the endoplasmic reticulum resident proteome: Secreted ER Calcium Modulated Protein (SERCaMP) assay (AID 1508630); details: SH-SY5Y GLuc-SERCaMP (Gaussia luciferase released on ER calcium loss) secretion, thapsigargin, luminescence; series mostly up to 38.4 µM; note: % is set by controls: 0 for no effect and ±100 for the full control effect
How it was run: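 The SH-SY5Y reporter protocol was run at 3 concentrations up to 38.3 uM (primary) or 11 concentrations (follow-up): 16 h compound, 100 nM thapsigargin for 4 h, then extracellular luciferase luminescence.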

[12] = biological target: Cytochrome P450 1A2 (Homo sapiens) (UniProt P05177); assay: p450-cyp1a2 (AID 410; calls by dose curve; note: potency is the fitted concentration of half-maximal effect); details: recombinant CYP1A2, luciferin-ME demethylation, luminescence; series mostly up to 57 µM
How it was run: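 20nM CYP1A2, 100uM Luciferin-ME (=Km), 100mM KPO4; cpd 10 min RT; +NADPH regen, 60 min RT; stop/detect 20 min; luminescence. Normalized to furafylline 57 uM = full inhibition.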

[13] = biological target: 3',5'-cyclic-AMP phosphodiesterase 4B (Homo sapiens) (UniProt Q07343); assay: qHTS Assay for Inhibitors of PDE-IV (AID 607; active = well fitted activation curve with a large enough effect in the main read-out, with a control signal flat, not every such curve was filed as active; note: % of control where 0% means no effect); details: HEK293 ACTOne CNG channel cells, membrane potential fluorescence; series mostly up to 22.9 µM
How it was run: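 ACTOne HEK293 cells carry a modified cAMP-gated CNG channel and express endogenous PDE4; plated 1000 cells/well, compounds up to 22.9 uM final. Membrane-potential dye fluorescence (ex 535/em 590) was read; parental cells received 10 uM forskolin + 100 uM RO 20-1724.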

[14] = biological target: Cytochrome P450 3A4 (Homo sapiens) (UniProt P08684); assay: qHTS Assay for Activators of Cytochrome P450 3A4 (AID 885); details: recombinant CYP3A4, Luciferin-PPXE luminescence, 60 min; series mostly up to 57.1 µM; note: nearly all actives have a fitted effect of over 65% in size
How it was run: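 CYP3A4 activity: Luciferin-PPXE O-dealkylation, 25uM substrate, 200mM KPO4, RT throughout. Read-out is luciferase luminescence; higher values reflect activation.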

[15] = qHTS Assay for Identification of Small Molecule Agonists for Hypoxia Response Element Signaling Pathway (AID 914; active = well fitted activation curve with a large enough effect in the signal ratio, with a control signal flat, not every such curve was filed as active; the % refers to the signal ratio; note: potency is the fitted concentration of half-maximal effect; for activation: % of control where 0% means no effect); details: ME-180 (cervical carcinoma) HRE-bla reporter, beta-lactamase ratio, CoCl2, 17 h; activation: active compounds read high
How it was run: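 HRE-bla ME-180 cells with beta-lactamase reporter under hypoxia response element, compounds with EC50 CoCl2 for 17 hours at 37 C. CCF4 substrate, 460nm/530nm emission ratio gave %Activity; AC50 from titration series.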

[16] = biological target: Cytochrome P450 2C9 (Homo sapiens) (UniProt P11712); assay: qHTS Assay for Inhibitors and Substrates of Cytochrome P450 2C9 (AID 883); details: recombinant CYP2C9, luciferin-H luminescence, 60 min; series mostly up to 57.1 µM; note: % is set by controls: 0 for no effect and ±100 for the full control effect; nearly all actives have a fitted effect of over 60% in size
How it was run: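 Inhibition of CYP2C9 is scored as loss of luminescence, with 57uM sulphaphenazole defining 100% inhibition. Substrate Luciferin-H is used at 100uM, equal to its KM; enzyme at 10nM in 25mM KPO4, 60 min at 37C with NADPH regeneration.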

[17] = biological target: Cytochrome P450 3A4 (Homo sapiens) (UniProt P08684); assay: qHTS Assay for Inhibitors and Substrates of Cytochrome P450 3A4 (AID 884); details: recombinant CYP3A4, Luciferin-PPXE luminescence; series mostly up to 57.1 µM; note: potency is the fitted concentration of half-maximal effect; nearly all actives have a fitted effect of over 50% in size
How it was run: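 Luminescent readout of luciferin produced by CYP3A4 (20 nM) dealkylation of Luciferin-PPXE, 25 uM (its KM). NADPH-driven reaction ran 60 min at RT after 10 min compound preincubation; data scaled to 57 uM ketoconazole as 100% inhibition.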

Chain of Dual specificity protein kinase CLK4 (Homo sapiens) (Q9HAZ1 whole entry, looked up): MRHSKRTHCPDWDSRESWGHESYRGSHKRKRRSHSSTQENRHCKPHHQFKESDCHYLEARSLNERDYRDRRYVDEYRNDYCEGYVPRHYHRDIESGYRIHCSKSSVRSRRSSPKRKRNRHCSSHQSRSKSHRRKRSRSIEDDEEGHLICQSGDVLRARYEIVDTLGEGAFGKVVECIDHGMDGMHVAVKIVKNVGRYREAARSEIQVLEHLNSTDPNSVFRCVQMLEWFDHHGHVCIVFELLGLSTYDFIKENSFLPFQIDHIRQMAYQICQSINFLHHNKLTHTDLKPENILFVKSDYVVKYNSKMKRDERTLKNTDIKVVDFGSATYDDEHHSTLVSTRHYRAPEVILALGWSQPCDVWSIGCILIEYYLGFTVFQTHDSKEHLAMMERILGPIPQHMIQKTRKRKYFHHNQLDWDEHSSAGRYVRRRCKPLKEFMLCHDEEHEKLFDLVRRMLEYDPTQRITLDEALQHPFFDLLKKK
Chain of 3',5'-cyclic-AMP phosphodiesterase 4B (Homo sapiens) (Q07343 whole entry, looked up): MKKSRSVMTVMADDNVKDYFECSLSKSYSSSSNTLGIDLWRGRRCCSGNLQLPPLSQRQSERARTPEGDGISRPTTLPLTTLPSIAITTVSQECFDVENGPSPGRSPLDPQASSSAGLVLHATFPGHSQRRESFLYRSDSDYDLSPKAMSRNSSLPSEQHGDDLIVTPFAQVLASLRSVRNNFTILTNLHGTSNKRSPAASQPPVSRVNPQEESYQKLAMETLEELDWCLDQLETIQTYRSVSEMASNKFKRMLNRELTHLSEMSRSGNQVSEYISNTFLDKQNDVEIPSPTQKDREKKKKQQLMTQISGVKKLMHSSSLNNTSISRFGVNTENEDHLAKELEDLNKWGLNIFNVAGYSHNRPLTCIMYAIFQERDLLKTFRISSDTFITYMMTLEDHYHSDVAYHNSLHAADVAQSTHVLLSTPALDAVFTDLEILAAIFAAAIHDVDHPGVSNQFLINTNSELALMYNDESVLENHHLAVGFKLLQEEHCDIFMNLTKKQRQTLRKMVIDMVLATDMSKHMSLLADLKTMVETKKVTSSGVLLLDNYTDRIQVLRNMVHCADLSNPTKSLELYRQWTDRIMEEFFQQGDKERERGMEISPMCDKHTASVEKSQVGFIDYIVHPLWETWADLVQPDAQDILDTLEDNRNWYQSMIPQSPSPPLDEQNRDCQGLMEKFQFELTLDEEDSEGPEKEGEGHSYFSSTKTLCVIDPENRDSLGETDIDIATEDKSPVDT
Chain of Cytochrome P450 1A2 (Homo sapiens) (P05177 whole entry, looked up): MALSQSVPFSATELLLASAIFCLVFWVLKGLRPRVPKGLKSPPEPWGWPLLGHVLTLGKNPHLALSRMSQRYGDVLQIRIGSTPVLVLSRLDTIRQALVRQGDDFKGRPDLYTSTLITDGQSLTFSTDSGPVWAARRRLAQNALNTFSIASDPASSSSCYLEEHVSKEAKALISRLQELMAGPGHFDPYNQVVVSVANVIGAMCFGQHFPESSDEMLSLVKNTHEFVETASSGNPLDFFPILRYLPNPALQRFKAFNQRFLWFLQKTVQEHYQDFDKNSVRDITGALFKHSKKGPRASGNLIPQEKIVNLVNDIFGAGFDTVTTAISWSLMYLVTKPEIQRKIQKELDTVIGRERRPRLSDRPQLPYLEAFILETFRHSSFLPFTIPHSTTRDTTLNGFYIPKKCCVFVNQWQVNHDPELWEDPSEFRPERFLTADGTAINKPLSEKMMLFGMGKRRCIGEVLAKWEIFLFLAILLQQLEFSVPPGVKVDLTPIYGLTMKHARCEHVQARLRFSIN
Chain of Glucocorticoid receptor (Homo sapiens) (P04150 whole entry, looked up, the tested form may be a part): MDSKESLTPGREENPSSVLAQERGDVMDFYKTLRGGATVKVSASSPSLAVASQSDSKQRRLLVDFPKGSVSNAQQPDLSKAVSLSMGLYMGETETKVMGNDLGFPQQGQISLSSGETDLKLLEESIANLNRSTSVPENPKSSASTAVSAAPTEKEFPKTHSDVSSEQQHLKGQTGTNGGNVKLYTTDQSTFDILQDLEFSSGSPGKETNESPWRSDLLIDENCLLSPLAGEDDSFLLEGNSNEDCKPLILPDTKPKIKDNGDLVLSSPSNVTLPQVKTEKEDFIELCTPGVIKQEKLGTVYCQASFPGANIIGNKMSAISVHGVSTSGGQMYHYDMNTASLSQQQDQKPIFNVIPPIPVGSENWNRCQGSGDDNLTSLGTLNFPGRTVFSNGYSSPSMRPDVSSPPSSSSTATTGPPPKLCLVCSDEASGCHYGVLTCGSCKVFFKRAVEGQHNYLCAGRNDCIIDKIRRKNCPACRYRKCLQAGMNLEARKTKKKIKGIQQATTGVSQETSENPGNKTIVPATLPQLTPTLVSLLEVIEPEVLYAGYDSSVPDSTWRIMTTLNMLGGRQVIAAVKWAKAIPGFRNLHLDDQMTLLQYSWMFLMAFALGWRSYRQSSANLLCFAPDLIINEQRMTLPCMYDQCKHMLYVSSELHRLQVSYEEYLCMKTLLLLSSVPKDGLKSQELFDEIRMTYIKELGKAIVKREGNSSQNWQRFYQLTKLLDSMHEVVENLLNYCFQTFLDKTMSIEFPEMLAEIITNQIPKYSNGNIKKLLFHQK
Chain of Cytochrome P450 3A4 (Homo sapiens) (P08684 whole entry, looked up): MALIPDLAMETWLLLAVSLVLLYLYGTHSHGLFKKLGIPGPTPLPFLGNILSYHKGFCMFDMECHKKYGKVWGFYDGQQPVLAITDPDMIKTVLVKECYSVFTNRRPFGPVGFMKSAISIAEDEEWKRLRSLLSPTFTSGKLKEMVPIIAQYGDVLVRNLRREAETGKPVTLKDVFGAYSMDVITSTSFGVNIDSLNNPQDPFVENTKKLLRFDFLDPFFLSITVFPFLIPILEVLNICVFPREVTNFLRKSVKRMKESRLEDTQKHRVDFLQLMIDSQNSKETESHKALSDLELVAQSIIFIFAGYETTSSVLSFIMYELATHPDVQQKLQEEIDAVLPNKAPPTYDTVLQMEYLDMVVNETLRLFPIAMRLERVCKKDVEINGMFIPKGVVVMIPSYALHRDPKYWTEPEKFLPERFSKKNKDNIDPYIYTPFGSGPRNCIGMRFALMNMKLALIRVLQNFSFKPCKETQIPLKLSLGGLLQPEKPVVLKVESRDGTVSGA
Chain of Lysosomal acid glucosylceramidase (Homo sapiens) (P04062 whole entry, looked up): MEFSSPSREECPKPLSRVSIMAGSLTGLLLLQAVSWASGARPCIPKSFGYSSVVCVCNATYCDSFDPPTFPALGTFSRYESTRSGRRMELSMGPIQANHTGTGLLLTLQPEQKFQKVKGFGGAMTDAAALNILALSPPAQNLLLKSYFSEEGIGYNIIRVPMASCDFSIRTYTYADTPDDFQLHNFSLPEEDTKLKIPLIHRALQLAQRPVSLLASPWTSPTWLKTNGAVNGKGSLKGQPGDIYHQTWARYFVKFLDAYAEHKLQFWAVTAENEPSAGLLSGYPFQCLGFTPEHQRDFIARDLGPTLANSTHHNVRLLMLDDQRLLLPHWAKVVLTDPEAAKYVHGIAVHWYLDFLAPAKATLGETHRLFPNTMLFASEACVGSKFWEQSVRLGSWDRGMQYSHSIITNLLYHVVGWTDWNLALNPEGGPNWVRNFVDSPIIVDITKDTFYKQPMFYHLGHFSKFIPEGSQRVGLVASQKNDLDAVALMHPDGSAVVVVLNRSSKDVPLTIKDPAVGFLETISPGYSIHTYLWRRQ
Chain of Ubiquitin carboxyl-terminal hydrolase 1 (Homo sapiens) (O94782 whole entry, looked up): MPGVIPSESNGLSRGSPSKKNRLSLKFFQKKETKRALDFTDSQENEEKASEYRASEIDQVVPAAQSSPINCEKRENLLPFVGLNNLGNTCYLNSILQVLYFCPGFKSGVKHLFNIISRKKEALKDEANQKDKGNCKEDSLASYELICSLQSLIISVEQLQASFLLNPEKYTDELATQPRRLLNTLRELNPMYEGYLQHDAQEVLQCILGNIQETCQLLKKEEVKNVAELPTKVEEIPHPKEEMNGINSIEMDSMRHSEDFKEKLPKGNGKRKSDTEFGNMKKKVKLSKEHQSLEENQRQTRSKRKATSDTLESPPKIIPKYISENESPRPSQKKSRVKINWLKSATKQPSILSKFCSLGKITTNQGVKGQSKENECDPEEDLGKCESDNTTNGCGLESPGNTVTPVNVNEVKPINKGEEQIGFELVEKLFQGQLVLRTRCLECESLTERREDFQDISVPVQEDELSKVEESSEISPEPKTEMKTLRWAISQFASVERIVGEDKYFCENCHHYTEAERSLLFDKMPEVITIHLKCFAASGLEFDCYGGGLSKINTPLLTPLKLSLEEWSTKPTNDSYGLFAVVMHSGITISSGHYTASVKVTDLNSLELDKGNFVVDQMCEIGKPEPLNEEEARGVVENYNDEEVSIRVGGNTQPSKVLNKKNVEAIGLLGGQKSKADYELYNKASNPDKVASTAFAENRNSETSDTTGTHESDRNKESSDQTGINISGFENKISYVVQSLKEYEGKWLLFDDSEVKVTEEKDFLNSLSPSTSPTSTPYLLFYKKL
Chain of Cytochrome P450 2C9 (Homo sapiens) (P11712 whole entry, looked up): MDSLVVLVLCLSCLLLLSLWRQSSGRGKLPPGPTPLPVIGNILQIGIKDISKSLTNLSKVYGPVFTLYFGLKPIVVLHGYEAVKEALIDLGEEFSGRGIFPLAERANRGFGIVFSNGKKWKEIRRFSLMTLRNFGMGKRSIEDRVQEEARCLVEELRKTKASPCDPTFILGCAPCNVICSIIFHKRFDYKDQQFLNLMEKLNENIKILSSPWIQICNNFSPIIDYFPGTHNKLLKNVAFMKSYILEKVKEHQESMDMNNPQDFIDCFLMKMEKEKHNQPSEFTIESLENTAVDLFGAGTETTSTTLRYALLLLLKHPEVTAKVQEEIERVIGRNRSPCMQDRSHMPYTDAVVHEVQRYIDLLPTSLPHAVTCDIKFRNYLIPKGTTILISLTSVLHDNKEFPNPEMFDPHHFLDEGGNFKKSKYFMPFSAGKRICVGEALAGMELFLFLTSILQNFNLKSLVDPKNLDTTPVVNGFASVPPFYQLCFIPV

| Compound | Potency [1] [µM] | activity change, negative = inhibition [2] [%] | activity change, negative = inhibition [3] | activity, negative = inhibition [4] [%] | Potency [5] [µM] | Potency [6] [µM] | Potency [7] | Potency [8] | Potency [9] | Potency [10] | outcome [11] | Potency [12] | Potency [13] | Potency [14] | Potency [15] | activation [15] [%] | activity change, negative = inhibition [16] | Potency [17] |
| --- | --- | --- | --- | --- | --- | --- | --- | --- | --- | --- | --- | --- | --- | --- | --- | --- | --- | --- |
| O=c1c(-c2ccc(F)cc2)nc2cncnc2n1Cc1ccccc1 | > 11.4 | -5.88 | -16.1% | 9.13 | > 9.22 | > 46 | inactive | inactive | inactive | inactive | inactive | – | – | – | – | – | – | – |
| COc1ccc(-n2c(=O)c(-c3cc(F)cc(F)c3)nc3cnc(N4CCOCC4)nc32)cc1 | > 11.4 | – | – | – | > 9.22 | > 46 | inactive | inactive | inactive | inactive | inactive | 15.8 µM (active) | inactive | inactive | 1.58 µM (active) | – | – | – |
| COc1ncc2nc(-c3ccc(F)cc3)c(=O)n(Cc3cccs3)c2n1 | > 11.4 | -5.24 | -1.45% | -28.5 | > 9.22 | > 46 | inactive | inactive | inactive | inactive | inactive | – | inactive | – | – | – | – | – |
| CN(C)c1ccc(-c2ccc3ncnc(N(C)Cc4ccco4)c3c2)cc1 | > 11.4 | -28.7 | – | -0.793 | > 46 | > 46 | inactive | 8.91 µM (active) | 7.08 µM (active) | inactive | inactive | – | inactive | – | – | -3.37 | – | – |
| Cc1cnc(CNc2ncnc3ccc(-c4cccc(NS(C)(=O)=O)c4)cc23)cn1 | > 11.4 | -5.16 | – | -9.12 | > 46 | > 46 | – | 25.1 µM (active) | 15.8 µM (active) | inactive | inactive | 3.98 µM (active) | inactive | inactive | – | – | 32.5% [at 2.29 µM] | – |
| FC(F)(F)c1ccccc1-c1nccc(-n2ccnc2)n1 | > 11.4 | -7.77 | 2.35% | 0.859 | > 46 | > 46 | inactive | 15.8 µM (active) | 25.1 µM (active) | inactive | inactive | – | – | – | – | – | – | – |
| N#Cc1ccccc1-c1ccc2ncnc(NC3CC3)c2c1 | > 11.4 | -12.1 | 21.2% | – | > 46 | > 46 | inactive | 6.31 µM (active) | 5.62 µM (active) | – | inactive | 0.1 µM (active) | – | inactive | – | – | – | 2 µM (active) |
| CN(C)c1ncc2nc(-c3ccc(F)cc3)c(=O)n(CCc3ccccc3)c2n1 | > 11.4 | – | 162% [activator] (active) | – | > 9.22 | > 46 | – | inactive | inactive | inactive | inactive | 2.51 µM (active) | inactive | – | 1 µM (active) | – | – | – |
| COc1cccc(Cn2c(=O)c(-c3ccccc3)nc3cncnc32)c1 | > 11.4 | -16.5 | -5.39% | -11.9 | > 9.22 | > 46 | inactive | inactive | inactive | inactive | inactive | – | inactive | – | – | – | – | – |
| FC(F)(F)c1ccccc1-c1nc(-n2ccnc2)c2ccccc2n1 | > 11.4 | 9.46 | 3.74% | -3.35 | > 46 | > 46 | inactive | 15.8 µM (active) | 17.8 µM (active) | inactive | inactive | – | inactive | – | – | 2.67 | – | – |
| CCNc1ncc2nc(CCc3ccccc3)c(=O)n(Cc3ccc(F)cc3)c2n1 | > 11.4 | – | 20.5% | 26.2 | > 9.22 | > 46 | inactive | inactive | inactive | inactive | inactive | 3.16 µM (active) | – | inactive | – | – | – | 2.51 µM (active) |
| COc1ccc(CNc2nc(-c3ccc(N(C)C)cc3)nc3ccccc23)c(OC)c1 | > 11.4 | 5.6 | – | 23.2 | > 46 | > 46 | inactive | inactive | inactive | inactive | inactive | – | inactive | inactive | – | – | – | – |
| Cc1noc(C)c1-c1ccc2ncnc(N3CCOCC3)c2c1 | > 11.4 | 11 | – | -8.22 | > 46 | > 46 | inactive | 12.6 µM (active) | 7.94 µM (active) | inactive | inactive | 12.6 µM (active) | inactive | inactive | – | – | – | – |
| N#Cc1ccccc1-c1ccc2ncnc(NCc3ccccc3)c2c1 | > 11.4 | -20.7 | 16.5% | 27.7 | > 46 | > 46 | inactive | 5.01 µM (active) | 7.94 µM (active) | – | inactive | – | – | – | – | – | – | – |
